Among all 390,000 compounds or so, about 4,000 (1%) were called active. A call without a number means that no potency is given here. Not shown: some 4% with an inconclusive outcome. This is one part of a sample in which actives are shown more often than they occur. Unmarked numbers belong to inactive results. The call rests on the fitted dose curve; in most records, active means well fitted inhibition curve with a large enough effect; inconclusive means small, poorly fitted or top-dose-only effect; inactive means no such curve, though single readings can be large or run the other way.
Potency means the concentration at half of the fitted maximal effect.

For this experiment, the target named is Thioredoxin reductase 1, cytoplasmic (Rattus norvegicus) (UniProt O89049). Nature of the experiment: qHTS Assay for Inhibitors of Mammalian Selenoprotein Thioredoxin Reductase 1 (TrxR1): qHTS. Further: nearly all actives have a fitted effect of over 65% in size. To be noted: recombinant rTrxR1, NADPH fluorescence consumption, selenite substrate; series mostly up to 114 µM. The gist of the method: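 Rat TrxR1 (90 nM in the dispensed reagent) was pre-reduced with 400 uM NADPH for 5 min at room temperature, then incubated with compound for 15 min. After 400 uM selenite was added, NADPH fluorescence (Ex 340/Em 450 nm) was followed for 8 min.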
Sequence of Thioredoxin reductase 1, cytoplasmic (Rattus norvegicus) (O89049 whole entry, looked up): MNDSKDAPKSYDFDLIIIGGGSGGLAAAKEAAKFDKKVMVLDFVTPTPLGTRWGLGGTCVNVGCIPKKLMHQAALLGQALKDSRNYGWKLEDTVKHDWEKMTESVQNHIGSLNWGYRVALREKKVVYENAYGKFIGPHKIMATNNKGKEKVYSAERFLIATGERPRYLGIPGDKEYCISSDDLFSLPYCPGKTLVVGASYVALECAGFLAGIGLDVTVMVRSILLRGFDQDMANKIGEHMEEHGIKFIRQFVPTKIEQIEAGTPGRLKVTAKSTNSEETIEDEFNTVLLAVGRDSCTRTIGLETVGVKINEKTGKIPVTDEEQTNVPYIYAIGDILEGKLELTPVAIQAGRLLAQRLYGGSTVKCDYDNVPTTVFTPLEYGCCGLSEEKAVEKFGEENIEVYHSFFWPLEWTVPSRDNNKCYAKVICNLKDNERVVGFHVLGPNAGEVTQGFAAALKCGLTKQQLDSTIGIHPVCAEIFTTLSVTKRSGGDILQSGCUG
In the case of `CN(C)c1ccc(C=Nc2ccc(/C=C/c3ccnc4ccccc34)cc2)cc1`, the Potency result was “inactive”.

Regarding `CCOC(=O)c1ccc(NC(=O)c2c(NCc3cccc(OC)c3)sc3c2CCC3)cc1`, the Potency entry was “inactive”.

For `NC(=O)CSc1oc(-c2cccs2)nc1S(=O)(=O)c1ccccc1`, the Potency entry was “inactive”.

Take `CCCCC(CCCC)c1ccc(C=Nc2ccc(/C=C/c3ccnc4ccccc34)cc2)cc1`: the Potency entry is “inactive”.

Regarding `CC(C)(C)c1ccc(C(=O)C[n+]2cccc3cc(Cl)ccc32)cc1`, the Potency result was “inactive”.

For `COc1ccc(N2C(=O)CC(Sc3n[nH]c(-c4ccc(C)cc4)n3)C2=O)cc1` (configuration not stated), the Potency was 5.01 µM (active).

With `O=S(=O)(Nc1ccc2nc(-c3cccc(Cl)c3)oc2c1)c1ccccc1`, the Potency entry is “inactive”.

As to `COc1ccc(CCNC(=O)CCCn2c(=O)c3ccccc3n(Cc3ccc(F)cc3Cl)c2=O)cc1OC`, the Potency entry was “inactive”.

Take `CCOc1cccc(C(=O)Nc2nnc(S(=O)(=O)N(C)c3ccc(C)cc3)s2)c1`: the Potency entry is “inactive”.

For the molecule `CC(C)Oc1ccc(/C=C(\NC(=O)/C=C/c2ccco2)C(=O)NCCc2nc3ccccc3[nH]2)cc1`, the Potency was 17.8 µM (active).

As for `Cc1ccc(COC(=O)CN2C(=O)NC3(CCCC3)C2=O)cc1`, the Potency entry was “inactive”.

`COC(=O)C1=C(C)N(c2ccc(Br)cc2)C(=O)/C1=C\c1ccco1`: the Potency was 50.1 µM (active).

For `Cc1noc2ncnc(NCc3ccccc3Cl)c12`, the Potency entry was “inactive”.

As to `CCS(=O)(=O)c1ncc(N(Cc2ccc(F)cc2)Cc2ccco2)c(C(=O)Nc2cc(C)ccc2C)n1`, the Potency entry is “inactive”.

As to `CCOc1ccc(N(Cc2ccccc2)C(=O)c2nc(S(C)(=O)=O)ncc2Cl)cc1`, the Potency is 2.24 µM (active).

Take `CN(C)/C=C1\C=C(c2ccccc2)OC1=O`: the Potency is 28.2 µM (active).

As for `O=C(NCCc1ccccc1)c1ccc2c(c1)N(Cc1ccccc1)C(=O)c1ccccc1S2(=O)=O`, the Potency result was “inactive”.

With `CCCc1[nH]nc2c1C(c1ccc(Br)s1)C(C#N)=C(N)O2` (configuration not stated), the Potency is 44.7 µM (active).

With `Cn1c(=O)c([N+](=O)[O-])c(Oc2ccccc2)c2ccccc21`, the Potency was 2.24 µM (active).

For `C/C=C(\C)C(=O)N1CC2(CC(c3cccc(NC(=O)CCCCC)c3)=NO2)C[C@@H]1C(N)=O` (some centres not stated), the Potency result was “inactive”.

On to `Cc1cccc(-c2nnc(SC(C)C(=O)Nc3ccccc3)n2C)c1` (configuration not stated), for which the Potency result is “inactive”.

Regarding `COc1cccc(OCCn2c(-c3ccc(Br)cc3)nc3ccccc3c2=O)c1`, the Potency entry was “inactive”.

As for `O=C(CN1CCN(S(=O)(=O)c2cc(Cl)ccc2Cl)CC1)c1ccc(O)c(O)c1`, the Potency is 44.7 µM (active).

For the molecule `COc1ccc(-n2c(SC)nc(O)cc2=O)cc1`, the Potency result is “inactive”.

For `Cc1cccc(Cn2c(=O)n(CCC(=O)NCCc3ccc(Cl)cc3)c(=O)c3sccc32)c1`, the Potency entry was “inactive”.

Regarding `COc1ccc(S(=O)(=O)c2c(Nc3cccc(Cl)c3)sc(C(=O)c3ccccc3)c2N)cc1`, the Potency result is “inactive”.

As for `CN(C)/C=C1/Nc2ccccc2C1=O`, the Potency was 35.5 µM (active).

With `O=C(c1ccc(Oc2ccc(Cl)cc2)c([N+](=O)[O-])c1)N1CCCC1`, the Potency result is “inactive”.

Turning to `COc1ccc(NS(=O)(=O)c2cc(NC(=O)CC(=O)c3ccc([N+](=O)[O-])cc3)ccc2C)cc1`, the Potency entry is “inactive”.

As for `COc1c(O)ccc2c1CN1CCc3cc4c(cc3C1C2)OCO4` (configuration not stated), the Potency is 50.1 µM (active).

For `COc1cc2[nH]c(=S)n(Cc3ccc(C)o3)c(=O)c2cc1OC`, the Potency is 8.91 µM (active).

As for `O=C(CSc1nnc(-c2cccnc2)n1Cc1ccco1)c1ccc(Cl)c(Cl)c1`, the Potency was 44.7 µM (active).

`O=S(=O)(NCCCN1CCOCC1)c1ccc(F)c(Cl)c1`: the Potency result is “inactive”.

As to `O=C(Nc1nc2ccc(F)cc2s1)c1nc(SCc2ccccc2F)ncc1Cl`, the Potency entry was “inactive”.

`O=C(Nc1nnc(C2CC(=O)N(c3ccc(Cl)cc3)C2)s1)c1ccco1` (configuration not stated): the Potency entry was “inactive”.

As for `CCCn1c(=O)c2[nH]c(-c3ccc(OCC(=O)NCCN)cc3)nc2n(CCC)c1=O`, the Potency entry is “inactive”.

Take `Cc1cccc(-n2ncc(C(=O)N3CCN(c4ccc(Cl)cc4)CC3)c2C2CCN(C(=O)OC(C)(C)C)CC2)c1`: the Potency result was “inactive”.

Consider `O=C(CCSCc1ccccc1F)N1CCN(c2ccc(Cl)cc2)CC1`, for which the Potency result is “inactive”.

As to `Cc1ccc(CN(C(=O)COc2ccc(Cl)cc2C)C2CCS(=O)(=O)C2)o1` (configuration not stated), the Potency entry was “inactive”.

As to `CC(C)(C)N1CC(c2nc3ccccc3n2Cc2ccc(F)cc2)CC1=O` (configuration not stated), the Potency result is “inactive”.

Turning to `Cc1nc2sc(C)c(C)n2c(=O)c1S(=O)(=O)NCCc1ccc(Cl)cc1`, the Potency result is “inactive”.

As to `CCOC(=O)c1cnc2nc(SCc3ccccc3Cl)[nH]n2c1=O`, the Potency result is “inactive”.

On to `C=CCNC(=O)c1ccc2nc(-c3ccco3)c(-c3ccco3)nc2c1`, for which the Potency was 7.94 µM (active).

For `COc1ccccc1N1CCN(C(=O)C2Cc3ccccc3CN2C(=O)c2ccco2)CC1` (configuration not stated), the Potency entry is “inactive”.

As for `CCn1cc(C(=O)NCc2ccccc2)c(=O)c2cc(S(=O)(=O)N3CCCCC3)ccc21`, the Potency entry is “inactive”.

For the molecule `Cn1c(SCC(=O)Nc2ccc(N3CCOCC3)cc2)nnc1C(F)(F)F`, the Potency entry is “inactive”.

As for `COc1cccc(CNC(=O)c2ccc3c(Cl)c4c(nc3c2)CCCC4)c1`, the Potency entry is “inactive”.

With `CCOc1ccc(C(C)NC(=O)CN2C(=O)NC3(CCCCC3)C2=O)cc1OCC` (configuration not stated), the Potency result was “inactive”.

`Cc1ccc(-n2c(=O)cc(N3CCN(Cc4ccccc4)CC3)[nH]c2=O)cc1`: the Potency entry was “inactive”.

Turning to `CN(C)c1ccc(/C=c2\[nH]c(=O)/c(=C/c3ccc(N(C)C)cc3)[nH]c2=O)cc1`, the Potency entry was “inactive”.

Take `COC(=O)C(CC(C)C)NS(=O)(=O)c1cc(Br)ccc1Br` (configuration not stated): the Potency entry was “inactive”.

With `Cc1ccc(NC(=O)CN2C(=O)C(c3ccc(F)cc3)=NC23CCCCCC3)c(C)c1`, the Potency entry was “inactive”.

For `CCOc1ccc(C(=O)N2CCN(CCc3ccccn3)CC2)cc1`, the Potency entry is “inactive”.

`CCCSc1ncc(Cl)c(C(=O)Nc2c(C(=O)Nc3ccccc3)oc3ccccc23)n1`: the Potency result was “inactive”.

With `O=C(NCC(c1cccnc1)N1CCc2ccccc21)c1cccc(C(F)(F)F)c1` (configuration not stated), the Potency entry was “inactive”.

Consider `COc1cccc(NC(=O)COC(=O)/C=C/c2ccco2)c1`, for which the Potency was 39.8 µM (active).

Take `Cn1c(SCC(=O)Nc2cccc(NC(=O)c3cccs3)c2)nnc1-c1ccncc1`: the activity change, negative = inhibition is 11.5% [at 57.1 µM].

On to `Cc1cc2nn(-c3ccc(Cl)cc3)nc2cc1NC(=O)C(C)C`, for which the Potency entry was “inactive”.

As for `Cc1c(Cl)cccc1NC(=O)Cn1cc(C(=O)c2cccs2)c2ccccc21`, the Potency result is “inactive”.

Regarding `O=C(CSc1ccc(-c2cccs2)nn1)Nc1ccccc1F`, the Potency entry is “inactive”.

In the case of `Cc1cccc(N2CCN(C(=O)CCn3c(=O)c4cccn4c4cccnc43)CC2C)c1` (configuration not stated), the Potency result is “inactive”.

Turning to `O=C(NCc1cccnc1)C(=O)NCC(c1cccnc1)N1CCN(c2ccccc2)CC1` (configuration not stated), the Potency result was “inactive”.

`Cc1cccc(-n2ncc(C(=O)N3CCC(C)CC3)c2C2CCN(C(=O)OC(C)(C)C)CC2)c1`: the Potency entry was “inactive”.

In the case of `CCn1c(CNC(=O)c2ccco2)nnc1SCC(=O)Nc1cccc(F)c1`, the Potency entry was “inactive”.

On to `NS(=O)(=O)c1cccc(NC(=O)COC(=O)/C=C/c2ccco2)c1`, for which the Potency result is “inactive”.

On to `Cc1cccc(C(CC(=O)NCC2(c3ccccc3)CCCC2)c2ccccc2)c1O` (configuration not stated), for which the Potency entry was “inactive”.

With `O=C(NCCCN1CCN(c2cccc(Cl)c2)CC1)c1nnc(Cc2ccc(F)cc2Cl)o1`, the Potency result was “inactive”.

On to `Fc1cc(Br)ccc1NC(=S)Nc1cccnc1`, for which the Potency is 50.1 µM (active).

Turning to `COc1cccc(C2C(C(=O)Nc3ccc(C)cc3C)=C(C)Nc3c(C(=O)Nc4ccccc4)cnn32)c1` (configuration not stated), the Potency entry was “inactive”.

`CCn1c(SC)nc(O)c(C(c2ccc(OC)c(O)c2)c2c(O)nc(SC)n(CC)c2=O)c1=O`: the Potency is 50.1 µM (active).

On to `Cc1ccc(Cn2c(C)nc3c(c2=O)c2nc4ccccc4nc2n3Cc2ccco2)cc1`, for which the Potency is 10 µM (active).

In the case of `Cc1cc(C)cc(NC(=O)CSc2nc3nccnc3c(=O)n2CCc2c[nH]c3ccccc23)c1`, the Potency result was “inactive”.

Consider `COc1ccc(-c2cc(C(F)(F)F)nc(S(C)(=O)=O)n2)cc1OC`, for which the Potency was 17.8 µM (active).

For the molecule `COc1ccc(C(C)=O)cc1COC(=O)Cn1cnc2ccccc2c1=O`, the Potency was 17.8 µM (active).

For the molecule `Cc1ccc(CNC(=O)CCNS(=O)(=O)c2ccc3c(c2)oc(=O)n3C)cc1`, the Potency result is “inactive”.

For the molecule `CCOc1ccc(C(C)=O)cc1COC(=O)c1cnc(Cl)c(Cl)c1`, the Potency entry is “inactive”.

On to `COc1cc(OC)c(OC)cc1/C=C1\C=Cc2ccccc21`, for which the Potency result was “inactive”.

Consider `COc1ccc(/C=C/c2ccccn2)cc1OC`, for which the Potency entry is “inactive”.

On to `O=C1CCC[C@@H]2C[C@@]3(C[C@@H]4CCN1[C@H]24)Nc1ccccc1NC3=NCc1ccccc1`, for which the Potency result is “inactive”.

`CC1CC2C3CCC4=CC(=O)C=C[C@]4(C)[C@@]3(F)[C@@H](O)C[C@]2(C)[C@@]1(O)C(=O)CO` (some centres not stated): the Potency entry is “inactive”.

Turning to `CC1=Nc2cc(C(=O)NCc3ccc(C)cc3)ccc2Sc2ccc(Cl)cc21`, the Potency result was “inactive”.

Turning to `COc1ccc(N2C(=O)CS(=O)(=O)C23C(=O)N(Cc2ccc(C)cc2)c2ccccc23)cc1Cl` (configuration not stated), the Potency entry is “inactive”.

As for `NC(=O)C1CCN(C(=O)c2ccc(F)c(S(=O)(=O)N3CCOCC3)c2)CC1`, the Potency result is “inactive”.

On to `CCC(=O)N1CCc2cc(Br)cc(S(=O)(=O)CCC(=O)NCc3ccccc3OC)c21`, for which the Potency result is “inactive”.

`CCOc1ccc(C2CC(=O)c3c([nH]c(C(=O)OCc4ccccc4)c3C)C2)cc1` (configuration not stated): the Potency entry was “inactive”.

On to `Cc1nn(-c2ccc(N3CCCCC3)nn2)c(C)c1CCC(=O)NCc1ccc(F)cc1`, for which the Potency result was “inactive”.

`CCN(c1ccc(Cl)cc1)S(=O)(=O)c1nnc(NC(=O)c2ccco2)s1`: the Potency result is “inactive”.

As for `COC(=O)C1=C(C(=O)OC)[C@@H]2N(Cc3ccccc3)c3ccccc3[C@@]23C[C@@H](C(=O)OC)N(S(=O)(=O)c2ccc(C(F)(F)F)cc2)C3=N1`, the Potency result is “inactive”.

Turning to `COc1ccc(-c2cc(-c3nc(-c4cc(OC)c(OC)c(OC)c4)no3)[nH]n2)c(OC)c1`, the Potency entry is “inactive”.

Regarding `c1ccc(C2CNCc3c2ccc2ccccc32)cc1` (configuration not stated), the Potency is 79.4 µM (active).

Regarding `Cc1ccc(C(=O)CC2(O)C(=O)N(CCc3ccccc3)c3ccc(Br)cc32)cc1` (configuration not stated), the Potency entry was “inactive”.

On to `CCOC(=O)c1scc(-c2ccc(C)cc2)c1S(=O)(=O)Nc1cc(C)ccc1C`, for which the Potency result was “inactive”.

`Cc1ccc2nc(NC(=O)c3nc(SCc4ccccc4F)ncc3Cl)sc2c1`: the Potency entry was “inactive”.

On to `O=C(NCc1ccccc1Cl)c1cccn1-c1nnc(N2CCCCC2)s1`, for which the Potency result is “inactive”.

Turning to `C=CC(=O)Nc1ccc(Nc2ccnc(Nc3ccc(N4CCN(C)CC4)cc3)n2)cc1`, the Potency was 12.6 µM (active).

On to `Cc1scc(C(=O)NNC(=S)NCC(C)C)c1C`, for which the Potency result is “inactive”.

`CS(=O)c1ccc(/C=C2\C=Cc3ccccc32)cc1` (configuration not stated): the Potency result was “inactive”.
